Source: PubChem BioAssay (NCATS)
Several values for one entry are separate records, joined by “and”; a condition that tells them apart may be missing. Equal values may be shown once. Results filed as inconclusive are left out. Where a structure was tested more than once in an assay, its records may differ in their call. Activity calls are given as the source filed them. Unless noted, calls come from the whole dose curve; as a rule, active = well fitted curve in the direction sought with a large enough effect; inconclusive = small, poorly fitted or top-dose-only effect, or another doubt; inactive = no such curve, though single readings can be large; an effect the other way counts as inactive or inconclusive.

How the values were obtained:
[1] = qHTS Assay for Identification of Small Molecule Antagonists for NFkB Signaling Pathway (AID 895; active = well fitted inhibition curve with a large enough effect in the signal ratio, with a control signal flat, not every such curve was filed as active; the % refers to the signal ratio; note: potency is the fitted concentration of half-maximal effect)
Procedure, shortened: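 ME-180 NFkB-bla cells (beta-lactamase under NFkB response element), plated overnight, treated with compound then 10 pM TNF alpha (about EC50) for 5 hrs at 37 C. LiveBLAzer FRET read at 460/530 nm emission, 405 nm excitation.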

[2] = Confirmation and Secondary Assay for Modulators of Hemoglobin Beta Chain Splicing at IVS2 654 locus (AID 910);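 note: HeLa cells stably carrying EGFP split by mutant beta-globin IVS2-654 intron; % of control where 0% means no effect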
Procedure, shortened: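 HeLa cells stably expressing EGFP interrupted by β-globin IVS2-654 intron, seeded overnight in Opti-MEM/2% FCS, then treated 2 days at 37 °C. Restored splicing read as total peak GFP intensity per well by laser scanning cytometry (488 nm excitation, 500–520 nm emission); 500 nM antisense PNA as control.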

[3] = qHTS Assay for Identification of Small Molecule Agonists for Thrombopoietin (TPO) Signaling Pathway (AID 917); note: % is set by controls: 0 for no effect and ±100 for the full control effect
Procedure, shortened: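 Murine Ba/F3 cells stably expressing human TPO receptor and a Glycoprotein IIb promoter–luciferase reporter were IL-3-starved overnight, then treated with compounds plus TPO (26 pM final, its EC50) for 24 hrs at 37 C; luminescence was read.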

[4] = Confirmation and Secondary Assay for Modulators of Hemoglobin Beta Chain Splicing at IVS2 705 locus (AID 930);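 note: HeLa cells stably expressing the EGFP-705 splicing reporter; GFP fluorescence per well restored by corrected splicing of the IVS2-705 intron in EGFP; series mostly up to about 46 µM; % of control where 0% means no effect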
Procedure, shortened: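 Per-well GFP, captured at 1 x 8 µm resolution with 488 nm excitation, served as the read-out for HeLa EGFP-705 cells incubated 2 days with test compound versus DMSO.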

[5] = molecular target: Muscarinic acetylcholine receptor M1 (Rattus norvegicus) (UniProt P08482); assay: qHTS Assay for Antagonists of Acetylcholine Muscarinic M1 Receptor: Kinetic Measurement of Intracellular Calcium Response (AID 943);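 note: Fluo-4 calcium signal as peak divided by basal fluorescence over 4 min; series mostly up to about 35 µM; nearly all actives have a fitted effect of over 75% in size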
Muscarinic acetylcholine receptor M1 (Rattus norvegicus), sequence (P08482 whole entry, looked up): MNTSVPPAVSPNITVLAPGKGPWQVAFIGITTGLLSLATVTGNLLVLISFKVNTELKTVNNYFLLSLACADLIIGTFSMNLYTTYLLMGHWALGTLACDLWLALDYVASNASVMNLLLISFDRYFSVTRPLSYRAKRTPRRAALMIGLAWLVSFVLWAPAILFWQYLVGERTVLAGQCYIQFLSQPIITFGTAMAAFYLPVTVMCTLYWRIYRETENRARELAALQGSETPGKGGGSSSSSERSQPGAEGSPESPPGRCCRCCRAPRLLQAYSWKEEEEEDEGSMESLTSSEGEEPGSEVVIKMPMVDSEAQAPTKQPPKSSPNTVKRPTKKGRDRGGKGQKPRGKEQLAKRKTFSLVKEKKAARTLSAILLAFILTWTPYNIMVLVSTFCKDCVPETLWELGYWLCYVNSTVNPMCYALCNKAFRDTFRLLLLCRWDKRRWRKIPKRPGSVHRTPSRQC
Procedure, shortened: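 Intracellular calcium flux, recorded with Fluo-4 in a kinetic plate reader, served as signal; the response to carbachol at EC80 (100 nM final) was taken as maximal over minimal fluorescence after a 10 min compound pre-incubation in rat M1-CHO cells.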

[6] = molecular target: Muscarinic acetylcholine receptor M1 (Rattus norvegicus) (UniProt P08482); assay: qHTS Assay for Antagonists of Acetylcholine Muscarinic M1 Receptor: Measurement of IP-One Response (AID 944); note: nearly all actives have a fitted effect of over 75% in size
Procedure, shortened: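 Steps: plate transfected CHO-M1 cells overnight; add test compound, 10 min; add carbachol (200 nM, EC80) in stimulation buffer with LiCl; incubate 30 min; add labelled IP1 tracer and anti-IP1 antibody in lysis buffer; read HTRF after 10 min.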

[7] = molecular target: Pyruvate kinase (Leishmania mexicana) (UniProt Q27686); assay: qHTS Validation Assay for Inhibitors of Leishmania Mexicana Pyruvate Kinase (AID 945);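 note: 0% = DMSO only neutral control wells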
Pyruvate kinase (Leishmania mexicana), sequence (Q27686 2-499 E452W): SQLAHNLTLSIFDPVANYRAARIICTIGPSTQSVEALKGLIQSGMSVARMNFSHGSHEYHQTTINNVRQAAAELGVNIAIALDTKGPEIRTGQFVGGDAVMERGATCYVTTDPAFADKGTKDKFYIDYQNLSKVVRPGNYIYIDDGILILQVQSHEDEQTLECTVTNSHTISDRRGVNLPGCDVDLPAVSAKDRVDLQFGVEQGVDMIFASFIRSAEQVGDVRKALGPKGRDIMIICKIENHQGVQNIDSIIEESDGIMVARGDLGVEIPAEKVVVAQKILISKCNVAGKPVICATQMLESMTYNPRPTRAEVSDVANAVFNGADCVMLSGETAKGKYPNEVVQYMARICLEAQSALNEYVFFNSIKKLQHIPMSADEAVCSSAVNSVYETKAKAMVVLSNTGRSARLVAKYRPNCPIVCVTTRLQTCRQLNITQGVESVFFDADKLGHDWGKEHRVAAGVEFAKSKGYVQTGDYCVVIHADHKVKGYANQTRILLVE
Procedure, shortened: (§1)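 An endpoint luciferase assay: 0.2 nM LmPYK E451W turns over 0.5 mM PEP with 0.1 mM ADP for 1 h at room temperature, pH 7.2, before PKLight addition. Values are normalized to DMSO-only wells.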

[8] = molecular target: Pyruvate kinase PKM (Homo sapiens) (UniProt P14618); assay: qHTS Assay for Activators of Human Muscle Pyruvate Kinase (AID 954; active = well fitted curve in the direction sought with a large enough effect, not every such curve was filed as active;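 note: 0% = uninhibited enzyme and -100% = no enzyme or full thiadiazolimine inhibition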)
Pyruvate kinase PKM (Homo sapiens), sequence (P14618 whole entry, looked up): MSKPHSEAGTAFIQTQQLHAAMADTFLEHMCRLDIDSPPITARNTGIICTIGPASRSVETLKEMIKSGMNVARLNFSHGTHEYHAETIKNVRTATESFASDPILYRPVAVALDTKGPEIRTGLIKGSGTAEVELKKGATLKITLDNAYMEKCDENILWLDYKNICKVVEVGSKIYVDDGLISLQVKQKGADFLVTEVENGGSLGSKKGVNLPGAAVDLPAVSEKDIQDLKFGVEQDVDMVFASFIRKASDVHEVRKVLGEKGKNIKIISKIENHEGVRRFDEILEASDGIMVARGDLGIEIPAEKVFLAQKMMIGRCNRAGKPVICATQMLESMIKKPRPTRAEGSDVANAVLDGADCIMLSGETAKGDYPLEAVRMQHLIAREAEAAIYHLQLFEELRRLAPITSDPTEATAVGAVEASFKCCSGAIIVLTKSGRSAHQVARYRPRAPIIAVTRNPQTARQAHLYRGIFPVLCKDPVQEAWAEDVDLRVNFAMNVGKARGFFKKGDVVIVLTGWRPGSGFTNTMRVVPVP
Procedure, shortened: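 Enzyme was run at intermediate activity so both inhibitors and activators could be detected. ATP formed from ADP and PEP by 0.1 nM human PKM2 during a 1 h room-temperature incubation was quantified by coupled luciferase luminescence.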

[9] = molecular target: Cytochrome P450 2C19 (Homo sapiens) (UniProt P33261); assay: qHTS Assay for Inhibitors and Substrates of Cytochrome P450 2C19 (AID 899); note: nearly all actives have a fitted effect of over 60% in size; note: potency is the fitted concentration of half-maximal effect
Cytochrome P450 2C19 (Homo sapiens), sequence (P33261 whole entry, looked up): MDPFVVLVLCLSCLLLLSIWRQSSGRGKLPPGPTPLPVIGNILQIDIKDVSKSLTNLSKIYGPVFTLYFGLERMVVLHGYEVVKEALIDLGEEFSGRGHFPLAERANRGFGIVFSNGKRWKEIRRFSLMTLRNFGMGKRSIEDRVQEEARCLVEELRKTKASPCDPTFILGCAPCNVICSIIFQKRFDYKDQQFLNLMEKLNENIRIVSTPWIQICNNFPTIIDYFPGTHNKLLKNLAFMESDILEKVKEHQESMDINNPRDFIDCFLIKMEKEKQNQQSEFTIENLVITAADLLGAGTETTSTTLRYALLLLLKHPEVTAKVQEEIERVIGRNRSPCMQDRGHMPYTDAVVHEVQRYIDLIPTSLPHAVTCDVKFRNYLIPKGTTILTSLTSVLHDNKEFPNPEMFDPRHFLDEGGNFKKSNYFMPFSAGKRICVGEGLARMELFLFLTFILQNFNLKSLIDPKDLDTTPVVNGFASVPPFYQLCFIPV
Procedure, shortened: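 Signal comes from luciferase acting on luciferin released by CYP2C19-mediated hydroxylation of Luciferin-H EGE, 10uM (KM). Assay mix: 5nM enzyme, 50mM KPO4; 60 min at 37C with NADPH regeneration. Data normalized against 57uM ketoconazole.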

[10] = qHTS Assay for Identification of Small Molecule Agonists for Hypoxia Response Element Signaling Pathway (AID 914; active = well fitted activation curve with a large enough effect in the signal ratio, with a control signal flat, not every such curve was filed as active; the % refers to the signal ratio; note: % of control where 0% means no effect); conditions: ME-180 (cervical carcinoma) HRE-bla reporter, beta-lactamase ratio, CoCl2, 17 h; activation: stronger effect = higher value
Procedure, shortened: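 In Opti-MEM containing 0.5% dialyzed FBS and 10 mM HEPES, ME-180 HRE-bla cells received a compound titration and EC50 CoCl2. They were incubated 17 hours, then CCF4-loaded 2.5 hours at room temperature before ratio reading.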

[11] = qHTS Assay for Identification of Small Molecule Antagonists for Thrombopoietin (TPO) Signaling Pathway (AID 918); conditions: TPO-dependent cell signaling reporter, antagonist mode; note: potency is the fitted concentration of half-maximal effect; nearly all actives have a fitted effect of over 60% in size
Procedure, shortened: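 First, Ba/F3 reporter cells expressing human TPO receptor were held overnight without IL-3. Next, compound and 26 pM TPO were added. After 24 hrs incubation at 37 C, luciferase luminescence under the Glycoprotein IIb promoter was recorded.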

[12] = molecular target: Pyruvate kinase (Leishmania mexicana) (UniProt Q27686); assay: qHTS Validation Assay for Activators of Leishmania Mexicana Pyruvate Kinase (AID 959)
Procedure, shortened: as §1

[13] = Cell Viability - LYMP2-001 (AID 921);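 note: series mostly up to about 92 µM; 0% = DMSO only and full inhibition = tetraoctylammonium bromide control wells; nearly all actives have a fitted effect of over 70% in size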
Procedure, shortened: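 Human lymphoblastoid cells (Coriell), 2500 per well, were preincubated 5 hr at 37 C, then exposed to compounds in complete medium for 24 hr at 37 C. Cellular ATP was read by CellTiter-Glo luminescence; AC50 from Hill fits of concentration-response data.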

[14] = MultiTox-Fluor Cytotoxicity Assay - LYMP1-001 - Dead Cells (AID 946);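 note: 0% = DMSO and 100% = tetraoctylammonium bromide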
Procedure, shortened: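 In this qHTS, 15 uM tetraoctylammonium bromide defined 100% and DMSO defined basal activity. Lymphoblastoid cells (LYMP1-001, 2500 per well) received compound for 16 hr at 37 C before a fluorogenic dead-cell substrate readout at 485/520 nm.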

[15] = MultiTox-Fluor Cytotoxicity Assay - LYMP1-001 - Live Cells (AID 947);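 note: 0% = DMSO only and full inhibition = tetraoctylammonium bromide control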
[16] = Cell Viability - LYMP1-002 - Assay at 16 hr (AID 948);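 note: 0% = DMSO alone and full effect = 92 µM tetraoctylammonium bromide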
Procedure, shortened: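 Human lymphoblastoid cells (LYMP1-002), 2500/well, were preincubated 5 hr at 37 C, then exposed to compounds for 16 hr at 37 C in complete medium. Cellular ATP was read by CellTiter-Glo luminescence after 30 min at room temperature; AC50 from Hill fits.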

[17] = MultiTox-Fluor Cytotoxicity Assay - LYMP1-002 - Live Cells (AID 955); note: % is set by controls: 0 for no effect and ±100 for the full control effect
Procedure, shortened: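 Cytotoxicity in the human lymphoblastoid line LYMP1-002 is measured as loss of live-cell protease activity after 16 h treatment in complete culture medium. AC50 is derived from Hill-equation fits of qHTS concentration-response data.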

[18] = MultiTox-Fluor Cytotoxicity Assay - LYMP1-002 - Dead Cells (AID 960);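 note: 0% = DMSO and 100% = tetraoctylammonium bromide; nearly all actives have a fitted effect of over 60% in size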
Procedure, shortened: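 Acute cytotoxicity in a human lymphoblastoid line is scored as rising dead-cell protease signal after 16 hr exposure at 37 C, measured fluorometrically (485/520).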

[19] = MultiTox-Fluor Cytotoxicity Assay - LYMP1-003 - Dead Cells (AID 961);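 note: 0% = DMSO and 100% = tetraoctylammonium bromide; nearly all actives have a fitted effect of over 70% in size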
Procedure, shortened: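 Acute toxicity is scored as increased dead-cell protease activity in human lymphoblastoid LYMP1-003 cells after 16 h compound exposure in complete culture medium. Activity is normalized to DMSO basal and 15 uM tetraoctylammonium bromide as full response.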

[20] = molecular target: Pyruvate kinase PKM (Homo sapiens) (UniProt P14618); assay: qHTS Assay for Inhibitors of Human Muscle Pyruvate Kinase (AID 958)
Procedure, shortened: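 Human PKM2 activity is measured as ATP generation, detected by luciferase-coupled luminescence. The enzyme (0.1 nM) acts on 0.5 mM PEP and 0.1 mM ADP for 1 h at ambient temperature; data are normalized to uninhibited and full-inhibition wells.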

CCSC(=N)N
inactive: Potency [1] | Potency [2] | Potency [3] | outcome [4] | Potency [5] | Potency [6] | Potency [7] | outcome [8]

N=C(N)c1ccccc1
inactive: Potency [1] | Potency [3] | Potency [5] | Potency [6] | Potency [7] | outcome [8]

Cc1nc2c(OCc3ccccc3)cccn2c1CC#N
inactive: Potency [1] | Potency [9] | Potency [3] | Potency [6] | Potency [7] | outcome [8]

O=c1[nH]ccc2c(O)cccc12
inactive: Potency [1] | Potency [3] | Potency [5] | Potency [6] | Potency [7] | outcome [8]

O=C(O)C1=CCNCC1
inactive: Potency [1] | Potency [2] | Potency [3] | outcome [4] | Potency [5] | Potency [6] | Potency [7] | outcome [8]

CCN1C(=O)C=CC1=O
inactive: Potency [1] | activation [10] 23.4% | Potency [5] | Potency [6] | Potency [7] | outcome [8]
active: Potency [11] 1.58 µM

CN[C@H](CC(=O)O)C(=O)O
inactive: Potency [1] | Potency [9] | Potency [3] | Potency [6] | Potency [7] | outcome [8]

NC1(C(=O)O)CC1
inactive: Potency [1] | Potency [2] | activation [10] -20.7% | Potency [3] | outcome [4] | Potency [6] | Potency [7] | outcome [8]

CC[C@H](NC(=O)c1c(C)c(-c2ccccc2)nc2ccccc12)c1ccccc1
active: Potency [1] 12.6 µM | Potency [9] 25.1 µM
inactive: Potency [3] | Potency [6] | Potency [7] | outcome [8]

Cc1nc(N=Nc2ccc(C(=O)O)cc2)c(COP(=O)(O)O)c(C=O)c1O
inactive: Potency [1] | Potency [9] | Potency [3] | Potency [5] | Potency [6] | Potency [7] | outcome [8]
active: Potency [12] 5.01 µM

O=C(O)C1=CCCNC1
inactive: Potency [1] | Potency [2] | Potency [3] | outcome [4] | Potency [5] | Potency [6] | Potency [7] | outcome [8]

CC(=O)C(C)=O
inactive: Potency [1] | Potency [9] | outcome [13] | Potency [6] | Potency [7] | outcome [14] | outcome [15] | outcome [16] | outcome [8] | outcome [17] | outcome [18] | outcome [19]

Cn1c(=O)[nH]c2ncn(C)c2c1=O
inactive: Potency [1] | Potency [2] | Potency [3] | outcome [4] | Potency [5] | Potency [6] | Potency [7] | outcome [8]

O=c1onc2cnc3ccccc3n12
inactive: Potency [9] | Potency [3] | Potency [6] | Potency [7] | outcome [8]
active: Potency [1] 5.62 µM

COc1ccc(-c2ccc(N)[n+](CCCC(=O)O)n2)cc1
inactive: Potency [1] | Potency [3] | Potency [5] | Potency [6] | Potency [7] | outcome [8]

NC1(C(=O)O)CCCCC1
inactive: Potency [1] | Potency [9] | Potency [3] | Potency [6] | Potency [7] | outcome [8]

N[C@H](C(=O)O)[C@H](O)C(=O)O
inactive: Potency [1] | Potency [3] | Potency [5] | Potency [6] | Potency [7] | outcome [8]

[Li+]
inactive: Potency [1] | activation [10] 9.95% | Potency [3] | Potency [6] | Potency [7] | outcome [8]

CNc1cc(NS(=O)(=O)c2ccc(N)cc2)nc(NC)n1
inactive: Potency [1] | Potency [9] | Potency [3] | Potency [5] | Potency [7] | outcome [8]

NC(=O)c1ccccc1
inactive: Potency [1] | Potency [9] | Potency [3] | outcome [13] | Potency [5] | Potency [6] | Potency [7] | outcome [14] | outcome [15] | outcome [16] | outcome [8] | outcome [17] | outcome [19]

C/C(=C\c1ccc(C(=O)O)cc1)c1ccc2c(c1)C(C)(C)CCC2(C)C
active: Potency [1] 10 µM
inactive: activation [10] -65.3% | Potency [6] | Potency [7] | outcome [8]

CC(=O)NCCc1c[nH]c2ccc(O)cc12
inactive: Potency [1] | Potency [2] | Potency [3] | outcome [4] | Potency [5] | Potency [6] | Potency [7] | outcome [8]

N[C@H](C(=O)O)c1cc(O)cc(O)c1
inactive: Potency [1] | Potency [9] | Potency [3] | Potency [5] | Potency [6] | Potency [7] | outcome [8]

O=C(O)c1cccnc1C(=O)O
inactive: Potency [1] | Potency [9] | Potency [2] | Potency [3] | outcome [4] | Potency [5] | Potency [6] | Potency [7] | outcome [8]

C#CCn1c(=O)c2c(ncn2C)n(C)c1=O
inactive: Potency [1] | Potency [3] | Potency [5] | Potency [6] | Potency [7] | outcome [8]

O=C(O)C1=CC(=C(c2ccc(O)c(C(=O)O)c2)c2ccc(O)c(C(=O)O)c2)C=CC1=O
inactive: Potency [1] | Potency [2] | outcome [4] | Potency [5] | Potency [6] | Potency [7] | Potency [20]

NCCCNCCCCNCCCN
inactive: Potency [1] | Potency [6] | Potency [7] | outcome [8]
inactive and 7.94 µM (active): Potency [9]

NC/C=C\C(=O)O
inactive: Potency [1] | Potency [9] | Potency [2] | Potency [3] | outcome [4] | Potency [5] | Potency [6] | Potency [7] | outcome [8]
